Here are results for 40 compounds from PubChem BioAssay (NCATS).

Structures are written as SMILES. Records with an inconclusive call do not appear. Calls of active or inactive are those of the source. Calls come from the whole dose curve; as a rule, active = well fitted cell-killing curve with a large enough effect; inconclusive = small, poorly fitted or top-dose-only effect, or effect the other way; inactive = no such curve, though single readings can be large or run the other way.
Potency is the fitted concentration of half-maximal effect.

The test in a line: Quantitative High-Throughput drug screen in 47 multiple myeloma cell lines against the NCATS MIPE library collection: PE2_PLB cell viability assay (AID 1919869). Note: nearly all actives have a fitted effect of over 35% in size. The conditions noted are these: PE2_PLB myeloma cells viability, ATP luminescence, 48 h; series mostly up to 45.8 µM. The source says:
PI: Beverly A. Mock Ph.D.
Laboratory of Cancer Biology and Genetics,
Center for Cancer Research, National Cancer Institute,
National Institute of Health, Bethesda, Maryland
Drug resistance and disease progression are common in multiple myeloma (MM) patients, underscoring the need for new therapeutic combinations. […] We hypothesized that effective combinations would reduce MYC expression and enhance p16 activity. […] These preclinical data identify potentially useful drug combinations for evaluation in drug-resistant MM and reveal potential mechanisms of combined drug sensitivity.
Described herein is the primary MIPE qHTS used to cherrypick compounds. Validated compounds were then further tested for potential synergistic activiy.
[1] Peat TJ, Gaikwad SM, Dubois W, Gyabaah-Kessie N, Zhang S, Gorjifard S, Phyo Z, Andres M, Hughitt VK, Simpson RM, Miller MA, Girvin AT, Taylor A, Williams D, D'Antonio N, Zhang Y, Rajagopalan A, Flietner E, Wilson K, Zhang X, Shinn P, Klumpp-Thomas C, McKnight C, Itkin Z, Chen L, Kazandijian D, Zhang J, Michalowski AM, Simmons JK, Keats J, Thomas CJ, Mock BA. Drug combinations identified by high-throughput screening promote cell cycle transition and upregulate Smad pathways in myeloma. Cancer Lett. 2023 Aug 1;568:216284. doi: 10.1016/j.canlet.2023.216284. Epub 2023 Jun 24. PMID: 37356470; PMCID: PMC10408729.
SEQUENCE No. (e.g., 1, 2, 3, etc.); […] (e.g., Cells, Incubation, Reagent, etc.); VALUE and DESCRIPTION.
1; Cells; 5 uL; white, solid bottom 1536-well Greiner assay plate.
2; Compounds; 23 nL; Kalypsis pin tool (Wako USA) equipped with a 1536-well pin head to transfer to the assay plates.
3; Incubation; 48 hours; 37C incubation.
4; Reagent;5uL; CellTiter Glo (Promega).
5; Detector; 425V; Luminescence; Viewlux PerkinElmer.
NOTES (numbers refer to Sequence numbers above)
1. The cell-based screening methods employed in this study were like those previously published. Briefly, the corresponding myeloma cell lines were screened in 1,536-well plates with 500 cells, 5-uL per well for inhibition of cell viability (assessed by measuring ATP levels with CellTiterGlo).
2. NCATS MIPE 4.0 library of approved and investigational drugs were added using the Kalypsis pin tool. Wells treated with DMSO only for 100% viability and media only for 0% viability were used as controls.
3. The assay plates were covered and incubated for 48 hours in a 37C, 5% CO2 incubator with controlled humidity.
4. After 48 hours, CellTilter-GloTM luminescent substrate mix (Promega) reagent was added to the assay plate and plates we incubated for 5 min at room temperature.
5. Signal was measured as median relative luminescence units on a ViewLux (PerkinElmer) multiplate reader.
[1] Heske CM, Davis MI, Baumgart JT, Wilson K, Gormally MV, Chen L, Zhang X, Ceribelli M, Duveau DY, Guha R, Ferrer M, Arnaldez FI, Ji J, Tran HL, Zhang Y, Mendoza A, Helman LJ, Thomas CJ. Matrix Screen Identifies Synergistic Combination of PARP Inhibitors and Nicotinamide Phosphoribosyltransferase (NAMPT) Inhibitors in Ewing Sarcoma. Clin Cancer Res. 2017 Dec 1;23(23):7301-7311. doi: 10.1158/1078-0432.CCR-17-1121. Epub 2017 Sep 12. PMID: 28899971; PMCID: PMC6636827.
Turning to `CCNC(=O)CCCC=CC[C@@H]1[C@H](C=CC(O)CCc2ccccc2)[C@@H](O)C[C@@H]1O` (stereo not given in full), the Potency result is “inactive”.

With `CCN1CCN(c2ccc(Nc3cc(N(C)C(=O)Nc4c(Cl)c(OC)cc(OC)c4Cl)ncn3)cc2)CC1`, the Potency result was “inactive”.

Consider `CCOc1ccccc1N=Nc1c(C)[nH]n(-c2nc(-c3ccccc3)cs2)c1=O`, for which the Potency result is “inactive”.

`C[C@]12C=CC(=O)C=C1CC[C@@H]1[C@@H]2[C@@H](O)C[C@@]2(C)[C@@H]1CC[C@]2(O)C(=O)CO`: the Potency entry is “inactive”.

On to `C#CCN(C)CC1=Cc2ccccc2Oc2ccccc21`, for which the Potency entry is “inactive”.

On to `CNC1CCC(N(Cc2cccc(-c3ccncc3)c2)C(=O)c2sc3ccccc3c2Cl)CC1` (stereo not given), for which the Potency was 10.5 µM (active).

Consider `CN(C)S(=O)(=O)c1ccc2c(c1)C(=Cc1cc3c([nH]1)CCCC3)C(=O)N2`, for which the Potency is 3.72 µM (active).

Consider `O=C(Nc1cccc(C(F)(F)F)c1)Nc1cc(S(=O)(=O)NC2CC2)ccc1-c1ccsc1`, for which the Potency was 26.4 µM (active).

With `CNC(=O)c1cc(Oc2ccc(NC(=O)Nc3ccc(Cl)c(C(F)(F)F)c3)c(F)c2)ccn1`, the Potency is 3.32 µM (active).

As to `CCN(CCO)CCCOc1ccc2c(Nc3cc(CC(=O)Nc4cccc(F)c4)[nH]n3)ncnc2c1`, the Potency entry is “inactive”.

Turning to `Nc1ncnc2c1ncn2[C@@H]1O[C@H](CO)[C@@H](O)[C@@H]1O`, the Potency is 14.8 µM (active).

Consider `O=C(Nc1cccc(Cl)c1)Nc1ncc(CCNc2ncnc3ccsc23)s1`, for which the Potency is 4.18 µM (active).

As for `CN[C@H]1[C@@H](O[C@@H]2[C@H](O[C@@H]3[C@@H](O)[C@@H](O)[C@@H](N=C(N)N)[C@@H](O)[C@@H]3N=C(N)N)O[C@H](C)[C@@]2(O)C=O)O[C@@H](CO)[C@@H](O)[C@H]1O`, the Potency result was “inactive”.

On to `CCCCCCCCCCCCCC(=O)N[C@H](CO)[C@H](O)c1ccc([N+](=O)[O-])cc1`, for which the Potency was 26.4 µM (active).

`C[C@H]1O[C@@H](n2cc(F)c(=O)[nH]c2=O)[C@H](O)[C@H]1O`: the Potency was 1.87 µM (active).

Regarding `Fc1ccc(C(c2ccc(F)cc2)N2CCN(CC=Cc3ccccc3)CC2)cc1`, the Potency is 5.26 µM (active).

As for `CC=C1C2C=C(C)CC1(N)c1ccc(=O)[nH]c1C2` (stereo not given), the Potency entry is “inactive”.

For the compound `CC(C)=CCCC(C)=CCCC(C)=CCCC(C)=CCCC(C)=CCCC(C)=CCCC(C)=CCCC(C)=CCCC(C)=CCO`, the Potency result was “inactive”.

In the case of `CCC(=O)N1CCN(c2ccc(-n3c(=O)ccc4cnc5ccc(-c6cnc7ccccc7c6)cc5c43)cc2C(F)(F)F)CC1`, the Potency was 0.0093 µM (active).

As to `O=C(O)Cc1cccc(OCCCN(Cc2cccc(C(F)(F)F)c2Cl)CC(c2ccccc2)c2ccccc2)c1`, the Potency is 16.6 µM (active).

Consider `CN1CCN(c2ncc(-c3cc(Cl)cc(Cl)c3Cl)c(N)n2)CC1`, for which the Potency is 10.5 µM (active).

For the compound `CN[C@@H]1[C@@H](O)[C@@H](O[C@@H]2[C@@H](O)[C@H](O[C@H]3O[C@H](CN)[C@@H](O)[C@H](O)[C@@H]3O)[C@@H](N)C[C@@H]2NC(=O)[C@@H](O)CN)OC[C@]1(C)O`, the Potency result is “inactive”.

`COc1c(C)c2c(c(O)c1CC=C(C)CCC(=O)OCCN1CCOCC1)C(=O)OC2`: the Potency is 4.18 µM (active).

Regarding `O=C1CN2Cc3c(ccc(Cl)c3Cl)N=C2N1`, the Potency is 20.9 µM (active).

As for `CC1(C)CC(=O)c2c(C(F)(F)F)nn(-c3ccc(C(N)=O)c(NC4CCC(O)CC4)c3)c2C1` (stereo not given), the Potency was 0.118 µM (active).

As for `N#CC(c1ccnc(NCCc2cccnc2)n1)c1nc2ccccc2s1` (stereo not given), the Potency is 5.26 µM (active).

With `CC(O)=C(C#N)C(=O)Nc1ccc(C(F)(F)F)cc1`, the Potency was 8.33 µM (active).

For `O=C(CCCN1CCN(c2ccc(F)cc2)CC1)NC1c2ccccc2CSc2ccccc21` (stereo not given), the Potency was 13.2 µM (active).

In the case of `Cn1c(=O)c(-c2c(Cl)cccc2Cl)cc2cnc(Nc3cccc(C(=O)O)c3)nc21`, the Potency result is “inactive”.

For `O=C(O)CCNc1cc(N2CCc3ccccc3CC2)nc(-c2ccccn2)n1`, the Potency result was “inactive”.

On to `CCN(CC)CCCCNc1nc2cc(Cl)c(Cl)cc2nc1-c1ccc(-c2cccs2)s1`, for which the Potency is 9.35 µM (active).

For `CNC(=O)c1ccc2c(C(=Nc3cccc(CN(C)C)c3)c3ccccc3)c(O)[nH]c2c1`, the Potency is 18.7 µM (active).

As for `Oc1cc(O)cc(C=Cc2ccc(O)c(O)c2)c1`, the Potency was 4.18 µM (active).

With `CC(C)C[C@H](NC(=O)c1cc2ccccc2s1)C(=O)N1CCN(C(=O)[C@H](CO)NS(=O)(=O)c2ccc(Cl)cc2Cl)CC1`, the Potency is 23.5 µM (active).

For the compound `N#Cc1ccc(Oc2ccc3c(c2)COB3O)cc1`, the Potency was 20.9 µM (active).

In the case of `O=C(c1ccc(C(=O)N2CCC(N3CCCC3)CC2)c(Nc2ccccc2)c1)N1CCC(N2CCCC2)CC1`, the Potency entry is “inactive”.

Turning to `NC[C@H]1O[C@H](O[C@@H]2[C@@H](O)[C@@H](O[C@H]3O[C@H](CO)[C@@H](O)[C@H](N)[C@@H]3O)[C@H](N)C[C@@H]2N)[C@H](O)[C@@H](O)[C@H]1O`, the Potency result is “inactive”.

As to `Nc1ccn([C@@H]2O[C@H](CO)[C@@H](O)[C@H]2O)c(=O)n1`, the Potency result was “inactive”.

Consider `O=C(C=Cc1ccc(O)cc1)c1ccc(O)cc1O`, for which the Potency is 20.9 µM (active).

On to `CC(C)(O)CC(=O)NCCn1ccc2ncnc(Nc3ccc(Oc4cccc(C(F)(F)F)c4)c(Cl)c3)c21`, for which the Potency is 23.5 µM (active).
